Data from PubChem BioAssay (NCI).
“And” between values parts separate entries of the source, which are not always exact repeats. Identical values can stand only once. Compounds without any hit were thinned out: in the full panel of roughly 79,000, 15% have a hit. More than one record can exist for a structure, and the calls need not agree. The source made the active and inactive calls. Rule as the data show it: active = growth inhibition above about 70%; inactive = the rest.

Columns and labels:
[1] = NCI Yeast Anticancer Drug Screen. Data for the rad52 strain (AID 147);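 also: 0% = growth of vehicle-treated control cultures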; conditions: S. cerevisiae rad52 mutant growth inhibition, stronger effect = higher value
In short: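 Compounds are applied to a genetically defined yeast strain lacking normal DNA damage repair, and inhibition of growth is expressed relative to cultures given vehicle only.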

[2] = NCI Yeast Anticancer Drug Screen. Data for the wt1 strain (AID 149);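 also: 0% = growth of vehicle-treated wt1 cultures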; conditions: S. cerevisiae wt1 strain (SPY 50644) growth inhibition, stronger effect = higher value
In short: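 Using yeast strain wt1, compound-induced growth inhibition was determined against vehicle-treated cultures.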

[3] = NCI Yeast Anticancer Drug Screen. Data for the rad50EPP+ strain (AID 151);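 also: 0% = growth of vehicle-treated control cultures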; conditions: S. cerevisiae rad50 mutant strain, stronger effect = higher value
In short: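 Compounds were applied to the rad50EPP+ yeast strain, which bears a defined DNA repair alteration, and growth inhibition was determined relative to vehicle-treated cultures.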

[4] = NCI Yeast Anticancer Drug Screen. Data for the rad50 strain (AID 155);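 also: 0% = growth of vehicle-only cultures of the same strain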; conditions: S. cerevisiae rad50 strain growth inhibition, stronger effect = higher value
In short: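 Relative growth inhibition (compound vs vehicle) was measured in yeast with a defined repair-gene alteration.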

[5] = NCI Yeast Anticancer Drug Screen. Data for the mec2-1 strain (AID 157); conditions: S. cerevisiae mec2-1 strain, stronger effect = higher value
In short: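 Strain: mec2-1 (DNA repair/cell cycle alteration). Compound exposure, then growth measured; inhibition expressed relative to vehicle.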

[6] = NCI Yeast Anticancer Drug Screen. Data for the rad14 strain (AID 159);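 also: 0% = growth of vehicle-treated control cultures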; conditions: S. cerevisiae rad14 strain growth inhibition, stronger effect = higher value
In short: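 Screen for anticancer potential: a yeast strain altered in DNA damage repair is grown with compound, and reduced growth is quantified against vehicle controls.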

[7] = NCI Yeast Anticancer Drug Screen. Data for the sgs1 mgt1 strain (AID 161);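 also: 0% = growth of cultures given vehicle only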; conditions: S. cerevisiae sgs1 mgt1 strain, stronger effect = higher value
In short: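 Genetically altered yeast, compound exposure, growth inhibition relative to vehicle.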

[8] = NCI Yeast Anticancer Drug Screen. Data for the CLN2oe strain (AID 163);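 also: 0% = growth of vehicle-only control cultures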; conditions: S. cerevisiae CLN2oe strain, stronger effect = higher value
In short: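 Growth of a genetically modified yeast strain is measured after compound exposure and compared with cultures given vehicle alone.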

[9] = NCI Yeast Anticancer Drug Screen. Data for the bub3 strain (AID 167); conditions: S. cerevisiae bub3 mutant strain, stronger effect = higher value
In short: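 Screening used yeast with an engineered genetic alteration affecting cell cycle control. Compound-exposed cultures were compared with vehicle cultures, and reduced growth was taken as inhibition.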

[10] = NCI Yeast Anticancer Drug Screen. Data for the wt2 strain (AID 169);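 also: 0% = growth of vehicle-treated yeast cultures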; conditions: S. cerevisiae wt2 strain growth inhibition, stronger effect = higher value
In short: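 This strain belongs to a panel of yeast strains with defined genetic alterations in DNA damage repair or cell cycle control. Compounds are applied, and growth inhibition is measured against vehicle-treated cultures.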

[11] = NCI Yeast Anticancer Drug Screen. Data for the mlh1 strain (AID 171);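 also: 0% = growth of vehicle-treated control cultures of the same strain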; conditions: S. cerevisiae mlh1 strain growth inhibition, stronger effect = higher value
In short: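 Growth of the mutant yeast strain after compound exposure, expressed as inhibition relative to vehicle-only controls.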

[12] = NCI Yeast Anticancer Drug Screen. Data for the sgs1 strain (AID 173);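 also: 0% = growth of vehicle-only control cultures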; conditions: S. cerevisiae sgs1 mutant, stronger effect = higher value
In short: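 Growth of a yeast strain bearing a defined genetic alteration is measured after compound treatment. Inhibition is expressed relative to vehicle-only controls.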

[13] = NCI Yeast Anticancer Drug Screen. Data for the mlh1 rad18 strain (AID 175); conditions: S. cerevisiae mlh1 rad18 strain growth inhibition, stronger effect = higher value
In short: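 Read-out is yeast growth inhibition, calculated against vehicle-only controls. The compound was applied to a strain engineered with DNA damage repair alterations.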

[14] = NCI Yeast Anticancer Drug Screen. Data for the rad18 strain (AID 177); conditions: S. cerevisiae rad18 mutant growth inhibition, stronger effect = higher value
In short: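 Growth of the mutant yeast strain after compound exposure, normalised to vehicle-only cultures.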

[15] = NCI Yeast Anticancer Drug Screen. Data for the cln2 rad14 strain (AID 165);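 also: 0% = growth equal to vehicle treated cultures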; conditions: S. cerevisiae cln2 rad14 strain, stronger effect = higher value
In short: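 Compounds are applied to the cln2 rad14 yeast strain, and growth is then compared with that of vehicle-treated cultures to give inhibition.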

[16] = at 5.0 µM (retest, dose inferred, filed as 0.5)
[17] = at 50.0 µM (retest, dose inferred, filed as 5.0)

Measured: growth inhibition

CC(C)c1cccc(O)c(=O)c1
active: [1]; at 100.0 µM 99% | [2]; at 100.0 µM 98% | [3]; at 100.0 µM 98% | [4]; at 50.0 µM 98.5% and 92.5% | [4]; at 100.0 µM 98% | [5]; at 50.0 µM 99% and 94.2% | [5]; at 100.0 µM 98% | [6]; at 33.0 µM 74% | [6]; at 100.0 µM 99% | [7]; at 50.0 µM 93.9% and 93.2% | [8]; at 100.0 µM 98% | [9]; at 50.0 µM 99.3% and 93.2% | [9]; at 100.0 µM 98% | [10]; at 33.0 µM 70% | [10]; at 100.0 µM 99% | [11]; at 100.0 µM 99% | [12]; at 100.0 µM 98% | [13]; at 50.0 µM 98.4% and 91.7% | [14]; at 100.0 µM 98%
inactive: [1]; at 1.2 µM 2% | [1]; at 3.7 µM -3% | [1]; at 11.0 µM 0% | [1]; at 33.0 µM 18% | [2]; at 1.2 µM -1% | [2]; at 3.7 µM -1% | [2]; at 11.0 µM -1% | [2]; at 33.0 µM 38% | [3]; at 1.2 µM 5% | [3]; at 3.7 µM 8% | [3]; at 11.0 µM -20% | [3]; at 33.0 µM 13% | [4]; at 1.2 µM -7% | [4]; at 3.7 µM -9% | [4]; [16] -1% and 2% | [4]; at 11.0 µM -8% | [4]; at 33.0 µM 27% | [5]; at 1.2 µM -1% | [5]; at 3.7 µM 2% | [5]; [16] -43% and 0% | [5]; at 11.0 µM 6% | [5]; at 33.0 µM 47% | [6]; at 1.2 µM 6% | [6]; at 3.7 µM 4% | [6]; at 11.0 µM 9% | [7]; [16] -2% and 9% | [8]; at 1.2 µM 3% | [8]; at 3.7 µM 4% | [8]; at 11.0 µM 2% | [8]; at 33.0 µM 25% | [9]; at 1.2 µM 5% | [9]; at 3.7 µM -2% | [9]; [16] -7% and 0% | [9]; at 11.0 µM -4% | [9]; at 33.0 µM 13% | [10]; at 1.2 µM 9% | [10]; at 3.7 µM 14% | [10]; at 11.0 µM 13% | [11]; at 1.2 µM -6% | [11]; at 3.7 µM -1% | [11]; at 11.0 µM 2% | [11]; at 33.0 µM 46% | [12]; at 1.2 µM -3% | [12]; at 3.7 µM -11% | [12]; at 11.0 µM -1% | [12]; at 33.0 µM 60% | [13]; [16] -3% and 7% | [14]; at 1.2 µM -6% | [14]; at 3.7 µM 1% | [14]; at 11.0 µM 2% | [14]; at 33.0 µM 18%
40% (inactive) and 99% (active): [13]; [17]
18% (inactive) and 99% (active): [9]; [17]
36% (inactive) and 99% (active): [7]; [17]
52% (inactive) and 99% (active): [4]; [17]
47% (inactive) and 100% (active): [5]; [17]

O=C1C=CC(=O)N1c1ccc2c(c1)OCO2
active: [1]; at 3.7 µM 94% | [1]; at 11.0 µM 100% | [1]; at 33.0 µM 100% | [1]; at 100.0 µM 100% | [2]; at 3.7 µM 96% | [2]; at 11.0 µM 100% | [2]; at 33.0 µM 100% | [2]; at 100.0 µM 100% | [3]; at 3.7 µM 80% | [3]; at 11.0 µM 99% | [3]; at 33.0 µM 99% | [3]; at 100.0 µM 99% | [4]; at 3.7 µM 86% | [4]; [16] 84% | [4]; at 11.0 µM 99% | [4]; at 33.0 µM 99% | [4]; [17] 97% | [4]; at 50.0 µM 99% | [4]; at 100.0 µM 99% | [5]; at 3.7 µM 76% | [5]; at 11.0 µM 100% | [5]; at 33.0 µM 100% | [5]; [17] 99% | [5]; at 50.0 µM 98.5% | [5]; at 100.0 µM 99% | [6]; at 3.7 µM 99% | [6]; at 11.0 µM 100% | [6]; at 33.0 µM 100% | [6]; at 100.0 µM 100% | [8]; at 11.0 µM 100% | [8]; at 33.0 µM 100% | [8]; at 100.0 µM 99% | [15]; [17] 98% | [15]; at 50.0 µM 99% | [9]; at 3.7 µM 90% | [9]; at 11.0 µM 100% | [9]; at 33.0 µM 99% | [9]; [17] 98% | [9]; at 50.0 µM 99.2% | [9]; at 100.0 µM 99% | [10]; at 3.7 µM 99% | [10]; at 11.0 µM 100% | [10]; at 33.0 µM 100% | [10]; at 100.0 µM 100% | [11]; at 11.0 µM 100% | [11]; at 33.0 µM 100% | [11]; at 100.0 µM 99% | [12]; at 3.7 µM 85% | [12]; at 11.0 µM 100% | [12]; at 33.0 µM 100% | [12]; at 100.0 µM 100% | [13]; [17] 97% | [13]; at 50.0 µM 99.2% | [14]; at 11.0 µM 100% | [14]; at 33.0 µM 100% | [14]; at 100.0 µM 99%
inactive: [1]; at 1.2 µM 11% | [2]; at 1.2 µM 9% | [3]; at 1.2 µM 9% | [4]; at 1.2 µM 12% | [5]; at 1.2 µM -3% | [5]; [16] 12% | [6]; at 1.2 µM 21% | [8]; at 1.2 µM -9% | [8]; at 3.7 µM 40% | [15]; [16] -4% | [9]; at 1.2 µM 2% | [9]; [16] 25% | [10]; at 1.2 µM 17% | [11]; at 1.2 µM -11% | [11]; at 3.7 µM 58% | [12]; at 1.2 µM 15% | [13]; [16] -39% | [14]; at 1.2 µM -6% | [14]; at 3.7 µM 58%

CCCCC(CC)C(=O)Oc1ccc(C(=O)c2ccccc2)c(O)c1 (stereo not given)
active: [1]; at 100.0 µM 98% | [2]; at 100.0 µM 98% | [3]; at 100.0 µM 88% | [4]; [17] 76% | [4]; at 50.0 µM 74.9% | [4]; at 100.0 µM 96% | [5]; [17] 79% | [5]; at 50.0 µM 75.2% | [5]; at 100.0 µM 98% | [6]; at 100.0 µM 97% | [8]; at 100.0 µM 97% | [9]; [17] 89% | [9]; at 50.0 µM 73% | [9]; at 100.0 µM 98% | [10]; at 100.0 µM 97% | [11]; at 100.0 µM 97%
inactive: [1]; at 1.2 µM 4% | [1]; at 3.7 µM 3% | [1]; at 11.0 µM 6% | [1]; at 33.0 µM 61% | [2]; at 1.2 µM -13% | [2]; at 3.7 µM -17% | [2]; at 11.0 µM -15% | [2]; at 33.0 µM 37% | [3]; at 1.2 µM 8% | [3]; at 3.7 µM 13% | [3]; at 11.0 µM 20% | [3]; at 33.0 µM 54% | [4]; at 1.2 µM 7% | [4]; at 3.7 µM 4% | [4]; [16] 50% | [4]; at 11.0 µM 15% | [4]; at 33.0 µM 56% | [5]; at 1.2 µM 10% | [5]; at 3.7 µM 15% | [5]; [16] 53% | [5]; at 11.0 µM 19% | [5]; at 33.0 µM 61% | [6]; at 1.2 µM -5% | [6]; at 3.7 µM -6% | [6]; at 11.0 µM -8% | [6]; at 33.0 µM 29% | [8]; at 1.2 µM 0% | [8]; at 3.7 µM 17% | [8]; at 11.0 µM 19% | [8]; at 33.0 µM 50% | [9]; at 1.2 µM 21% | [9]; at 3.7 µM 27% | [9]; [16] -1% | [9]; at 11.0 µM 32% | [9]; at 33.0 µM 69% | [10]; at 1.2 µM -18% | [10]; at 3.7 µM -7% | [10]; at 11.0 µM -4% | [10]; at 33.0 µM 37% | [11]; at 1.2 µM -9% | [11]; at 3.7 µM -10% | [11]; at 11.0 µM 3% | [11]; at 33.0 µM 55% | [12]; at 1.2 µM 10%
